Results taken from PubChem BioAssay (NCATS).
Records with an inconclusive call do not appear. A number with no mark means an inactive call. Calls of active or inactive are those of the source. Calls come from the whole dose curve; as a rule, active = well fitted curve in the direction sought with a large enough effect; inconclusive = small, poorly fitted or top-dose-only effect, or another doubt; inactive = no such curve, though single readings can be large or run the other way.

Target: Ferritin light chain (Equus caballus) (UniProt P02791)
Sequence (P02791 2-175 limits assumed): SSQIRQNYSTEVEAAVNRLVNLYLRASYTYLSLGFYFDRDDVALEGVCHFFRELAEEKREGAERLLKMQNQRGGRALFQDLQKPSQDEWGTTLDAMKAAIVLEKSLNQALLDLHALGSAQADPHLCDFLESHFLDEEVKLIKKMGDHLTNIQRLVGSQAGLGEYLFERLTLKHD
Test: qHTS Validation Assay for Identification of Novel General Anesthetics (AID 2323)
Conditions: horse apoferritin, anesthetic-site fluorescent probe displacement; series mostly up to 76.9 µM; activity change, negative = inhibition: at the top concentration
Description: Source: NIH Chemical Genomics Center [NCGC]
Assay Submitter: Roderic Eckenhoff, University of Pennsylvania
Screening Center PI: Christopher P. Austin, NIH
Probe Development: NIH Chemical Genomics Center [NCGC]
Anesthetic development has remained a largely empirical process. There are growing concerns about the cognitive effects of known general anesthetics and acceleration of the onset of neurodegenerative disease. The compounds' toxicity and multiple specific binding targets in the mammalian brain [4] has made them less attractive as drug leads. In this assay, a GABAergic mimetic model system, apoferritin and a profluorescent 1-aminoanthracene ligand (1-AMA), was used to construct a competitive binding assay for identification of novel general anesthetics. The assay was validated for 1-AMA using other known anesthetics, such as isoflurane (CID:3763) and propofol (CID: 4943), [6].
[1] S.L. Bianchi, T. Tran, C. Liu, S. Lin, Y. Li, J.M. Keller, R.G. Eckenhoff, and M.F. Eckenhoff, Brain and behavior changes in 12-month-old Tg2576 and nontransgenic mice exposed to anesthetics. Neurobiol Aging 29 (2008) 1002-10.
[2] Z. Xie, Y. Dong, U. Maeda, R.D. Moir, W. Xia, D.J. Culley, G. Crosby, and R.E. Tanzi, The inhalation anesthetic isoflurane induces a vicious cycle of apoptosis and amyloid beta-protein accumulation. J Neurosci 27 (2007) 1247-54.
[3] P. Honegger, and J.M. Matthieu, Selective toxicity of the general anesthetic propofol for GABAergic neurons in rat brain cell cultures. J Neurosci Res 45 (1996) 631-6.
[4] M.F. Eckenhoff, K. Chan, and R.G. Eckenhoff, Multiple specific binding targets for inhaled anesthetics in the mammalian brain. J Pharmacol Exp Ther 300 (2002) 172-9.
[5] C.A. Butts, J. Xi, G. Brannigan, A.A. Saad, S.P. Venkatachalan, R.A. Pearce, M.L. Klein, R.G. Eckenhoff, and I.J. Dmochowski, Identification of a fluorescent general anesthetic, 1-aminoanthracene. Proc Natl Acad Sci U S A 106 (2009) 6501-6.
[6] W.A. Lea, J. Xi, A. Jadhav, L. Lu, C.P. Austin, A. Simeonov, and R.G. Eckenhoff, A high-throughput approach for identification of novel general anesthetics. PLoS One 4 (2009) e7150.
Three uL of reagents (free 1-AMA (50% saturated solution of 1-aminoanthracene
in PBS) in columns 3, 4 as negative control and 1-AMA/apoferritin mixture (10 uM horse-spleen apoferritin in 50% saturated 1-aminoanthracene in PBS) in columns 1, 2, 5-48) was dispensed into 1536-well Greiner black assay plates. Compounds (23 nL) were transferred via Kalypsys pintool equipped with 1,536-pin array (10 nL slotted pins, V&P Scientific, San Diego, CA). Titration of the positive control, propofol, were delivered via pin transfer from separate control plates to the 2nd column of each assay plate. The starting concentration of the control, dissolved in DMSO, was at 160 mM, followed by two-fold dilution points in duplicate, for a total of 16 concentrations. The plates were incubated for 10 min at room temperature, and then read on an EnVision HTS multilabel reader (Perkin-Elmer, Waltham, MA) (end point read, 3 min/plate) using Fura2 BFP excitation filter (380 nm, bandwidth 10 nm) and fluorescein emission filter (535 nm, bandwidth 25 nm) set. A LANCE/DELFIA dichroic mirror with a cutoff wavelength at 400 nm was used to maximize signal accuracy and strength. Vehicle-only plates, with DMSO being pin-transferred to the entire column 5-48 compound area, were inserted uniformly at the beginning and the end of each library in order to monitor for and record any shifts in the background. Activity was computed as the normalized fluorescence response relative to free 1-AMA and 1-AMA/apoferritin complex values. Concentration-effect relationships were derived by using curve fitting algorithms developed in-house (http://ncgc.nih.gov/pub/openhts/). A four parameter Hill equation was fitted to the concentration-response data by minimizing the residual error between the modeled and observed responses.
% is set by controls: 0 for no effect and ±100 for the full control effect.

Compound	activity change, negative = inhibition [%]	Potency
COc1cc(CC(=O)O)ccc1O	-12.1	–
CCCc1c(-c2ccc(O)cc2)nn(-c2ccc(O)cc2)c1-c1ccc(O)cc1	10.6	–
CC(=O)O[C@H]1CC2(C)[C@@H](C[C@@H](O)[C@H]3[C@@]4(C)CC[C@@H](O)[C@@H](C)[C@@H]4CC[C@@]32C)C1=C(CCC=C(C)C)C(=O)O (stereo not given in full)	-15.9	–
Nc1ccc(N2C(=O)c3ccccc3C2=O)c(Cl)c1	0.453	–
C#CCn1c(=O)c2c(ncn2C)n(C)c1=O	-3.77	–
O=[N+]([O-])c1cccc2cn[nH]c12	-15.4	–
O=C1C2C=CC=CC2=NC(=S)N1CCN1CCC(=C(c2ccc(F)cc2)c2ccc(F)cc2)CC1 (stereo not given)	20.1	–
OCC1NCC(O)C(O)C1O (stereo not given)	3.6	–
O=C(N[C@@H](Cc1ccccc1)C(=O)CCl)OCc1ccccc1	-18.9	–
CC(C)C[C@H](NC(=O)[C@H](O)[C@H](N)Cc1ccccc1)C(=O)O	-6.97	–
CN1CCN(c2nc3cc(C(F)(F)F)ccc3n3cccc23)CC1	34.9	–
NC(=O)c1ccccc1	-9.13	–
CC[C@H](NC(=O)c1c(C)c(-c2ccccc2)nc2ccccc12)c1ccccc1	19	–
Cc1cccc(C2CN(C)CCc3c2cc(O)c(O)c3Cl)c1 (stereo not given)	-8.68	–
CNCCNS(=O)(=O)c1cccc2cnccc12	-0.334	–
O=C(O)/C(=C/c1c(C(=O)O)[nH]c2cc(Cl)cc(Cl)c12)c1ccccc1	7	–
O=C(O)Cc1ccc(O)c(O)c1	-11.9	–
CCCCS(=N)(=O)CC[C@H](N)C(=O)O (stereo not given in full)	7.16	–
COc1cc(C(O)CO)ccc1O (stereo not given)	-0.547	–
COc1cc(N)c(Cl)cc1C(=O)OCCN1CCCCC1	-2.1	–

Compound	activity change, negative = inhibition [%]	Potency
N#CC(C#N)=C(N)/C(C#N)=C/c1ccc(O)cc1	-7.19	–
O=c1ccn([C@@H]2O[C@H](COP(=O)(O)OP(=O)(O)O)[C@@H](O)[C@H]2O)c(=O)[nH]1	4.81	–
NCCCCN=C(N)N	-5.4	–
CO/N=C(\C(=O)N[C@@H]1C(=O)N2C(C(=O)O)=C(CSc3nc(=O)c(O)nn3C)CSC12)c1csc(N)n1 (stereo not given in full)	-4.65	–
CC[N+](CC)(CC)CC(=O)Nc1c(C)cccc1C	-3.65	–
CC(C)Cn1c(=O)n(C)c(=O)c2[nH]cnc21	-5.16	–
C=CCN1CCc2cc(O)c(O)cc2C(c2ccccc2)C1 (stereo not given)	-15	–
NCC(O)c1ccc(O)c(O)c1 (stereo not given)	-2.91	–
NC1CONC1=O (stereo not given)	-2.58	–
COc1ccc2c(c1)c(CC(=O)O)c(C)n2C(=O)c1ccccc1	-11.8	–
Cc1cccc(C)c1OCC(N)C(C)C (stereo not given)	-5.82	–
c1ccc2nc(C3=NCCN3)ccc2c1	-3.84	–
CCSC(=N)N	-0.88	–
C=CCn1c(=O)c2c(nc(-c3ccc(S(=O)(=O)O)cc3)n2C)n(C)c1=O	323	–
CC(C)NC[C@H](O)COc1ccc(CC(N)=O)cc1	–	inactive
CNc1cc(NS(=O)(=O)c2ccc(N)cc2)nc(NC)n1	-3.11	–
NC(Cc1cccc(-c2ccccc2CP(=O)(O)O)c1)C(=O)O (stereo not given)	0.57	–
Cn1c(=O)c2c(nc(/C=C/c3cccc(Cl)c3)n2C)n(C)c1=O	271	–
COc1ccc(NC(=O)c2ccc(-c3ccc(-c4noc(C)n4)cc3C)cc2)cc1N1CCN(C)CC1	89	–
CCCn1c(=O)c2c(ncn2C)n(CCC)c1=O	-5.92	–
